Screens deposited in PubChem BioAssay by National Center for Advancing Translational Sciences (NCATS).
Sampled rows, rich in hits. Any-hit rate of the full collection: about 19%.
DT40 TDP1 CPT – qHTS for Inhibitors of human tyrosyl-DNA phosphodiesterase 1 (TDP1): qHTS in cells in presence of CPT; AID 686979, 2013; 420,000 compounds, 12% hits; Potency, µM (doses to about 46.2 µM), for inactives: at the highest dose activity change, negative = growth inhibition, usual class: inhibitors; chicken DT40 Tdp1-/-;hTDP1 cells + 20 nM CPT, ATP luminescence, 48 h; further: potency means the concentration at half of the fitted maximal effect; nearly all actives have a fitted effect of over 55% in size
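Cell growth measured by CellTiter-Glo luminescence after a minimum 48 h, 37 C compound exposure with 20 nM CPT in Tdp1-knockout DT40 cells stably expressing hTDP1, seeded 400/well; qHTS titration format.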
IL-1B inflam inh – qHTS for Inhibitors of Inflammasome Signaling: IL-1-beta AlphaLISA Primary Screen; AID 743279, 2014; 360,000 compounds, 4.7% hits; activity change, % at 57.5 µM; THP-1 LPS/ATP IL-1B secretion, AlphaLISA, 16 h; active compounds read low; in the data active means activity change below about -50%; inconclusive means mostly about -30% to -49%
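Secreted IL-1B measured by AlphaLISA bead assay after 16 h compound exposure of THP-1 cells; compounds (final up to 57.5 uM) added 1 h before LPS (250 ng/mL) and ATP (1.25 mM) stimulation; lower signal means less secretion.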
HT1080 IDH1KD tx – qHTS for induction of synthetic lethality in tumor cells producing 2HG: qHTS for the HT-1080-IDH1KD cell line | HT-1080 IDH1 knockdown viability, ATP luminescence, 48 h | Potency, µM (top dose mostly 46.1 µM), for the others: at the top dose activity, negative = toxicity, most hits filed as cytotoxic | 360,000 compounds, 2% hits | AID 686971, 2013;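 further: potency means the concentration at half of the fitted maximal effect; 0% = DMSO wells and -100% = cell-free medium wells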
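Using the IDH1-knockdown HT-1080 line run in the same batch and compound series as the NT line, viability after 48 h at 37 °C was determined by CellTiter-Glo luminescence and expressed as % activity.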
TDP1 cell noCPT – qHTS for Inhibitors of human tyrosyl-DNA phosphodiesterase 1 (TDP1): qHTS in cells in absence of CPT; DT40 Tdp1-/- hTDP1 cells, no CPT, ATP luminescence, 48 h; Potency, µM (doses to about 46.2 µM), for inactives: at the top dose activity change, negative = growth inhibition, hits mostly inhibitors; 420,000 compounds, 15% hits; AID 686978, 2013; further: potency means the concentration at half of the fitted maximal effect; nearly all actives have a fitted effect of over 55% in size
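Camptothecin absent (DMSO only). Human TDP1-complemented DT40 knockout cells, 400 cells/well, 37 °C for minimum 48 hr; ATP measured via CellTiter-Glo, 30 min dark incubation, luminescence.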
HT1080NT lethal – qHTS for induction of synthetic lethality in tumor cells producing 2HG: qHTS for the HT-1080-NT fibrosarcoma cell line; HT-1080-NT fibrosarcoma viability, CellTiter-Glo ATP luminescence, 48 h; Potency, µM (highest dose often 46.1 µM), for the others: top-dose activity, negative = less viability, actives largely listed as cytotoxic; 360,000 compounds, 1.6% hits; AID 686970, 2013;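 further: NT is the 2HG producing partner of a matched IDH1 knockdown line; potency means the concentration at half of the fitted maximal effect; 0% = DMSO-treated cells and -100% = media-only wells without cells; nearly all actives have a fitted effect of over 55% in size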
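Toxicity toward the 2HG-producing NT line was scored as %Activity, normalised to DMSO and no-cell wells, from CellTiter-Glo luminescence after 48 hours' treatment.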
Starred values were filed as active, the others as inactive; ? = inconclusive; / = no result shown; ! = not active in a repeat; [ ] = another dose, or the depositor's remark. Unless noted, the call rests on the fitted dose curve; in most records, active means well fitted curve in the direction sought with a large enough effect; inconclusive means small, poorly fitted or top-dose-only effect, or another doubt; inactive means no such curve, though single readings can be large; an effect the other way counts as inactive or inconclusive. Unless noted, on the % scale 0 is the no-effect control and ±100 the full control effect.

SMILES	DT40 TDP1 CPT	IL-1B inflam inh	HT1080 IDH1KD tx	TDP1 cell noCPT	HT1080NT lethal
CC(C)CNC(=O)c1cccc(NC(=O)C2CCCO2)c1 (stereo unspecified)	0.3%	8.1	29.4%	-8.0%	13.4%
CC(/C=C/c1ccccc1F)=N\NC(=O)c1ccccc1	?	?	?	?	-23.2%
NCCNC(=O)c1c(O)c2cccc3c2n(c1=O)CCC3	-2.5%	-91.7*	-1.9%	?	-5.1%
CCNC(=O)C1(C)CCCN(C(=O)c2cc(-c3ccccc3)cs2)C1 (stereo unspecified)	?	13.3	-1.0%	?	-3.0%
Cc1csc(N(C(=O)c2ccccc2F)c2ccccc2)n1	23.1µM*	10.9	-4.4%	10.3µM*	-0.2%
CCOc1ccc(-n2nc3ccc(NC(=O)c4ccc5c(c4)OCCO5)cc3n2)cc1	3.26µM*	-5.8	20.0%	5.8µM*	5.6%
CCC(C)NC(=O)CCSCCC(=O)NC(C)CC (stereo unspecified)	-9.4%	16.4	13.0%	6.4%	13.8%
CCOC(=O)c1c(C)n(-c2ccccc2)c2ccc(OC(=O)c3ccccc3NC(=O)C(C)C)cc12	?	/	/	18.4µM*	/
CCOc1ccc2c(c1)C(=O)C(=O)N2CC1COc2ccccc2O1 (stereo unspecified)	1.16µM*	-3.1	9.3%	0.82µM*	-0.5%
O=C(Nc1ccc(N2CCCC2)cc1)c1cccc(Cl)c1	-23.6%	-18.5	-4.6%	13µM*	-14.9%
CCOc1ccc(C2c3c(-c4ccccc4O)n[nH]c3C(=O)N2Cc2cccnc2)cc1OC (stereo unspecified)	-20.9%	/	/	6.4%	/
OCC1OC(Oc2c(Br)cc(Br)cc2Br)C(O)C(O)C1O (stereo unspecified)	-9.5%	13.1	-11.5%	1.3%	-8.7%
CCOc1ccc(NC(=O)CSc2nc3ccsc3c(=O)n2C(C)CC)cc1 (stereo unspecified)	?	/	/	10.3µM*	/
O=C(/C=C/c1ccc(S(=O)(=O)N2CCOCC2)cc1)Nc1cc(F)ccc1F	?	-54.5*	-4.1%	20.6µM*	?
Cn1ncc(C(N)=O)c1NC(=S)NC(=O)c1ccc(Br)o1	-8.5%	3.9	8.3%	-12.9%	6.6%
COC(=O)CNc1nc(-c2cccnc2)nc2ccccc12	-27.2%	-2.7	-4.9%	-5.9%	-7.9%
CN(CC(=O)Nc1cccc(F)c1)C(=O)CN1C(=O)NC2(CCCC2)C1=O	?	3.1	-0.6%	?	-5.2%
O=C(NCC1CCC2(CCN(Cc3cnn(-c4ccc(F)cc4)c3)CC2)O1)c1ccccc1 (stereo unspecified)	-8.8%	/	/	-26.5%	/
CCc1nc2c(OCCC3CCCCC3)cccn2c1N(C)C(=O)C(C)C	13µM*	?	?	?	?
COc1cc(OC)c(-c2nn3c(-c4n[nH]c5c4CCC5)nnc3s2)cc1OC	?	/	/	11.2µM*!	/
CNC[C@@H](CC1CCCCC1)NC[C@H](CC(C)C)NCCc1cccc(C(F)(F)F)c1	5.17µM*	-111.1*	?	5.17µM*	23.1µM*
Cc1ccc(NC(=O)Cn2cc(S(=O)(=O)c3ccc(F)cc3)c(=O)c3cc(F)ccc32)cc1	?	-7.7	-1.5%	-36.1%	-1.2%
CCC(=O)N1CCN(c2ccc(NC(=O)c3ccc(C#N)cc3F)cc2Cl)CC1	?	25.5	4.9%	?	-0.2%
COc1ccccc1-c1nnc(SCC(=O)NCc2c(C)c(Cl)cc(C(C)C)c2O)o1	29.1µM*	-11.9	15.8µM*	?	?
CC(C)Oc1cccc(C(=O)C2CCCN(S(=O)(=O)C(C)C)C2)c1 (stereo unspecified)	?	26.6	-9.9%	?	-2.2%
SMILES	DT40 TDP1 CPT	IL-1B inflam inh	HT1080 IDH1KD tx	TDP1 cell noCPT	HT1080NT lethal
Cc1ccc(-n2c(C)cc(C=C3C(=O)N(C)C(=O)N(C)C3=O)c2C)cc1	6.0%	-6.1	7.9%	-0.7%	15.3%
COc1ccc(/C=N/NC(=O)CNS(=O)(=O)c2ccc(C)cc2)cc1	5.8%	-8.2	-5.6%	-11.0%	4.1%
COC(=O)c1ccc(Cn2nc(-c3ccc(C)cc3)ccc2=O)cc1	16.4µM*!	9.7	2.7%	?	0.3%
COc1ccc(C(=O)NCCNc2ccccc2[N+](=O)[O-])cc1	?	?	-7.4%	-22.3%	2.8%
CC(C)c1ccc(NC(=S)NN(c2ccccc2)c2ccccc2)cc1	13µM*	-21.5	-8.9%	25.9µM*	-11.2%
CC(C)N(c1ccccc1)c1ccc(NC(=O)[C@@H]2O[C@H](CO)[C@@H](O)[C@H]2O)cc1	20.6µM*	10.0	0.4%	?	21.1%
Cc1cc(Cl)cc(C)c1OCC(=O)NC1CCCCCC1	?	-25.6	7.9%	?	7.6%
CCCCOc1ccc(S(=O)(=O)Nc2ccc(-c3ccc(N4CCCCC4)nn3)cc2)cc1	14.6µM*	/	/	20.6µM*	/
CCC[C@@H]1C[C@@]1(CCC)[C@@H](NP(=O)(c1ccccc1)c1ccccc1)c1ccc(C(=O)OC)cc1	?	-2.7	-5.3%	16.4µM*	-2.9%
O=C(Nc1ccccc1Cl)NC1CCCCCCC1	-14.4%	-15.1	-0.7%	9.2%	16.7%
COc1ccc(-c2noc(-c3cccs3)n2)cc1OC	-2.1%	/	-2.6%	?	-4.6%
O=C(C1CCCN(S(=O)(=O)c2ccc(Br)s2)C1)N1CCN(c2ccccc2F)CC1 (stereo unspecified)	?	/	/	23.1µM*	/
CCN1C(=O)CCN(C2CCCC2)c2nc(Nc3ccc(C(=O)NC4CCN(C)CC4)cc3OC)ncc21	5.17µM*	51.6	20.6µM*	7.31µM*	?
COc1ccc(NC(=S)N2CCN(C(=O)c3ccco3)CC2)cc1OC	-7.4%	-14.4	14.5%	0.1%	17.4%
CC(=O)N1CCCc2cc(S(=O)(=O)Nc3cccc(C)c3C)ccc21	?	10.3	-2.1%	?	-22.5%
CSCC[C@H](NC(=O)N1CCn2c1nc1ccccc12)C(=O)NCc1ccc(C)cc1	?	6.9	-11.7%	?	-0.6%
CC1Sc2ccc(S(=O)(=O)NCCc3ccccc3)cc2NC1=O (stereo unspecified)	20.6µM*	-2.1	0.0%	23.1µM*	-5.1%
OC[C@@H]1CN(Cc2ccccc2)C[C@H](n2cnc3c(NC4CC4)ncnc32)O1	-14.2%	-9.7	21.4%	-28.2%	13.1%
